# Source: PubChem BioAssay (Tox21)
# Results filed as inconclusive are left out. A number with no mark means an inactive call. Calls of active or inactive are those of the source. The call rests on the fitted dose curve; in most records, active means well fitted curve in the direction sought with a large enough effect in the repeat runs; inconclusive means weak or mixed curves; inactive means no such curve, though single readings can be large; an effect the other way counts as inactive or inconclusive.
# System: not listed separately
# Assay: qHTS assay to identify small molecule antagonists of the estrogen receptor alpha (ER-alpha) signaling pathway using the BG1 cell line - cell viability counter screen (AID 743081);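 further: compound given together with 17beta-estradiol as the ER stimulus; nearly all actives have a fitted effect of over 45% in size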
# Conditions: BG1Luc4E2 viability, CellTiter-Fluor, 22 h; series mostly up to 70.3 µM; activity change, negative = cytotoxicity: at the top concentration
# On the % scale 0 is the no-effect control and ±100 the full control effect.
SMILES,Potency,"activity change, negative = cytotoxicity"
Cc1ccc(C(=O)C(C)CN2CCCCC2)cc1 (stereo unspecified),inactive,–
ClC(Cl)(Cl)c1ccc(C(Cl)(Cl)Cl)cc1,–,0.126%
COC(=O)C(C)=O,–,8.8% [at 95 µM]
C=C(C)C(=O)OCCN(C)C,–,-1.38% [at 95 µM]
CC(=O)N(O)CCCCCNC(=O)CCC(=O)N(O)CCCCCNC(=O)CCC(=O)N(O)CCCCCN,–,1.42% [at 32.5 µM]
C[C@H](CCC(=O)O)[C@H]1CC[C@H]2[C@@H]3[C@H](O)C[C@@H]4C[C@H](O)CC[C@]4(C)[C@H]3CC[C@]12C,inactive,–
CCCCCCCCCCCCCCC1CO1 (stereo unspecified),–,5.99%
CC(C)NCC(O)COc1ccc(CC(N)=O)cc1 (stereo unspecified),–,10.3%
NCCCN(CCO)CCO,–,8.83%
CCCCCCCCCCCCCCCBr,–,-1.13%
Cc1ncsc1CCO,–,-3.66%
O=C(Nc1ccccc1)OCC(CN1CCCCC1)OC(=O)Nc1ccccc1 (stereo unspecified),–,-12% [at 32.5 µM]
CC(C(=O)O)c1ccc(-c2ccccc2)c(F)c1 (stereo unspecified),inactive,–
O=C(C(=O)c1ccc(Br)cc1)c1ccc(Br)cc1,–,-3.12% [at 32.5 µM]
OCC1CC2CC1C1CCC(CO)C21 (stereo unspecified),–,0.338%
CCCCCCCCCO,–,5.05%
CCCCCCCCC(CO)CCCCCC (stereo unspecified),–,-3.34%
CC(=O)CC(=O)c1ccccc1,–,-3.82% [at 95 µM]
CC[C@H](C)[C@@H](C(=O)O)n1sc2ccccc2c1=O,–,6.26%

SMILES,Potency,"activity change, negative = cytotoxicity"
N=C(N=C(N)N)N1CCOCC1,–,0.761% [at 32.5 µM]
N[C@H]1C(O)O[C@H](CO)[C@H](O)[C@@H]1O (stereo partly specified),–,-1.73%
O=C(O)COC(=O)Cc1ccccc1Nc1c(Cl)cccc1Cl,–,-2.09% [at 32.5 µM]
CC(C)(C)C1CCCCC1O (stereo unspecified),–,4.02%
N#CCCNCCC#N,–,5.97% [at 95 µM]
NCCCOCCOCCOCCCN,–,-3.18%
N#CCc1cccc(C(F)(F)F)c1,–,14.7%
Cc1ccc(C(N)=O)cc1N,–,5.21%
C=CC[N+]1([C@H]2C[C@H]3[C@@H]4CC[C@H]5C[C@H](OC(C)=O)[C@@H](N6CCCCC6)C[C@]5(C)[C@H]4CC[C@]3(C)[C@H]2OC(=O)CC)CCCCC1,–,24.2%
CN(C)CCCOc1nn(Cc2ccccc2)c2ccccc12,–,-3.66% [at 32.5 µM]
CC(=O)NCCCS(=O)(=O)O,inactive,–
CCOC(=O)CC(C)C,–,8.43%
CC(=O)SCc1ccco1,–,-1.91%
Cn1c(=O)c2c(ncn2CC(O)CO)n(C)c1=O (stereo unspecified),–,-2.58% [at 32.5 µM]
CCOC(=O)CC(=O)c1cc(F)c(Cl)nc1Cl,–,4.97% [at 95 µM]
Nc1nc(N)c2nc(CNc3ccc(C(=O)N[C@@H](CCC(=O)O)C(=O)O)cc3)cnc2n1,–,6.65%
COCCOCCOCCOCCOC,–,-8.65%
O=C(Cl)c1ccc([N+](=O)[O-])cc1,–,-10.1%

# Target: Aromatase (Homo sapiens) (UniProt P11511)
# Sequence (P11511 whole entry, looked up): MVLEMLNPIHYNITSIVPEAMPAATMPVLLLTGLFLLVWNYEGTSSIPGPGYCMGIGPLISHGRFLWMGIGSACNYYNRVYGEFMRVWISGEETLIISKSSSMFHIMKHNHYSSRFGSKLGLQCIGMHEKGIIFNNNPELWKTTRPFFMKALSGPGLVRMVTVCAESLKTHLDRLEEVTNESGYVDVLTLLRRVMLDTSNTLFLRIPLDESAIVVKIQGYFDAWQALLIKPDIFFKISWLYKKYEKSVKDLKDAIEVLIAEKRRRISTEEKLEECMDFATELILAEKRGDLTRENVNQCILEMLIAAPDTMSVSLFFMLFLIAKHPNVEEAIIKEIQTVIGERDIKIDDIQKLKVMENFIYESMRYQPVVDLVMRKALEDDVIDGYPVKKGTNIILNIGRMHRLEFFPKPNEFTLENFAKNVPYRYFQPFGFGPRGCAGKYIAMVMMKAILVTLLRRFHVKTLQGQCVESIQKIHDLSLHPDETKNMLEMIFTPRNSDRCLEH
# Assay: qHTS assay to identify aromatase inhibitors (AID 743083); further: nearly all actives have a fitted effect of over 55% in size
# Conditions: MCF-7 aro ERE, testosterone-driven ERE luciferase, 24 h; series mostly up to 70.3 µM; activity, negative = inhibition: at the top concentration
SMILES,Potency,"activity, negative = inhibition"
Cc1ccc(C(=O)C(C)CN2CCCCC2)cc1 (stereo unspecified),inactive,–
COC(=O)C(C)=O,–,6.24% [at 95 µM]
C=C(C)C(=O)OCCN(C)C,–,-6.45% [at 95 µM]
CC(=O)N(O)CCCCCNC(=O)CCC(=O)N(O)CCCCCNC(=O)CCC(=O)N(O)CCCCCN,–,7.04% [at 32.5 µM]
C[C@H](CCC(=O)O)[C@H]1CC[C@H]2[C@@H]3[C@H](O)C[C@@H]4C[C@H](O)CC[C@]4(C)[C@H]3CC[C@]12C,inactive,–
CCCCCCCCCCCCCCC1CO1 (stereo unspecified),–,8.98%
NCCCN(CCO)CCO,–,2.83%
CCCCCCCCCCCCCCCBr,–,11.7%
Cc1ncsc1CCO,–,18.5%
O=C(Nc1ccccc1)OCC(CN1CCCCC1)OC(=O)Nc1ccccc1 (stereo unspecified),–,2.85% [at 32.5 µM]
CC(C(=O)O)c1ccc(-c2ccccc2)c(F)c1 (stereo unspecified),inactive,–
O=C(C(=O)c1ccc(Br)cc1)c1ccc(Br)cc1,–,1.88% [at 32.5 µM]
OCC1CC2CC1C1CCC(CO)C21 (stereo unspecified),–,-5.79%
CCCCCCCCCO,–,3.3%
CCCCCCCCC(CO)CCCCCC (stereo unspecified),–,9.96%
CC(=O)CC(=O)c1ccccc1,–,19.5% [at 95 µM]
CC[C@H](C)[C@@H](C(=O)O)n1sc2ccccc2c1=O,–,5.41%

SMILES,Potency,"activity, negative = inhibition"
N=C(N=C(N)N)N1CCOCC1,–,9.97% [at 32.5 µM]
N[C@H]1C(O)O[C@H](CO)[C@H](O)[C@@H]1O (stereo partly specified),–,11.5%
O=C(O)COC(=O)Cc1ccccc1Nc1c(Cl)cccc1Cl,–,-3.75% [at 32.5 µM]
CC(C)(C)C1CCCCC1O (stereo unspecified),–,1.58%
NCCCOCCOCCOCCCN,–,-0.202%
N#CCc1cccc(C(F)(F)F)c1,–,13.8%
Cc1ccc(C(N)=O)cc1N,–,-6.72%
C=CC[N+]1([C@H]2C[C@H]3[C@@H]4CC[C@H]5C[C@H](OC(C)=O)[C@@H](N6CCCCC6)C[C@]5(C)[C@H]4CC[C@]3(C)[C@H]2OC(=O)CC)CCCCC1,–,-0.579%
CN(C)CCCOc1nn(Cc2ccccc2)c2ccccc12,–,11.2% [at 32.5 µM]
CC(=O)NCCCS(=O)(=O)O,inactive,–
CCOC(=O)CC(C)C,–,15.3%
CC(=O)SCc1ccco1,–,-9.25%
Cn1c(=O)c2c(ncn2CC(O)CO)n(C)c1=O (stereo unspecified),–,4.46% [at 32.5 µM]
CCOC(=O)CC(=O)c1cc(F)c(Cl)nc1Cl,–,-12.8% [at 95 µM]
Nc1nc(N)c2nc(CNc3ccc(C(=O)N[C@@H](CCC(=O)O)C(=O)O)cc3)cnc2n1,inactive,–
COCCOCCOCCOCCOC,–,4.18%
O=C(Cl)c1ccc([N+](=O)[O-])cc1,–,12.9%
